This note sets out measurements from PubChem BioAssay (NCATS).

Assay [1] in a line: Quantitative High-Throughput drug screen in 47 multiple myeloma cell lines against the NCATS MIPE library collection: Delta47_JCRB cell viability assay (AID 1918925; also: nearly all actives have a fitted effect of over 45% in size). The gist of the method: (§1)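 CellTiter-Glo luminescence (ATP) after 48 h compound exposure, 37C/5% CO2; 500 cells/well; MIPE 4.0 approved/investigational drugs pinned in; DMSO = 100%, media only = 0% viability.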
Assay [2] in a line: Quantitative High-Throughput drug screen in 47 multiple myeloma cell lines against the NCATS MIPE library collection: AMO1_DSMZ cell viability assay (AID 1918927; also: nearly all actives have a fitted effect of over 30% in size). The gist of the method:
as §1

Assay [3] can be described thus: Quantitative High-Throughput drug screen in 47 multiple myeloma cell lines against the NCATS MIPE library collection: ARP1_JJKsccF8 cell viability assay (AID 1918928; also: nearly all actives have a fitted effect of over 40% in size). The gist of the method: (§2)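 Luminescence from CellTiter-Glo, taken after 5 min at room temperature, reports cellular ATP as viability. Cells (500 per well) had been treated 48 h at 37 °C with MIPE 4.0 compounds, scaled between DMSO and medium-only controls.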

Assay [4] is described as follows: Quantitative High-Throughput drug screen in 47 multiple myeloma cell lines against the NCATS MIPE library collection: ARD_JJKsccE7 cell viability assay (AID 1918929). The gist of the method: as §1
Assay [5] is described as follows: Quantitative High-Throughput drug screen in 47 multiple myeloma cell lines against the NCATS MIPE library collection: KHM11_PLB cell viability assay (AID 1918962). Also: nearly all actives have a fitted effect of over 35% in size. The gist of the method:
as §1

A short description of assay [6]: Quantitative High-Throughput drug screen in 47 multiple myeloma cell lines against the NCATS MIPE library collection: JIM3_ECACC cell viability assay (AID 1918963; also: nearly all actives have a fitted effect of over 35% in size). In a few lines: as §1
Assay [7] can be described thus: Quantitative High-Throughput drug screen in 47 multiple myeloma cell lines against the NCATS MIPE library collection: JJN3_DSMZ cell viability assay (AID 1918966; also: nearly all actives have a fitted effect of over 50% in size). In a few lines:
as §1

Assay [8] in a line: Quantitative High-Throughput drug screen in 47 multiple myeloma cell lines against the NCATS MIPE library collection: KMS12BM_JCRB cell viability assay (AID 1918971). Also: nearly all actives have a fitted effect of over 35% in size. The gist of the method: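 Relative luminescence from CellTiter-Glo served as the viability signal, referenced to DMSO-treated (100%) and cell-free medium (0%) controls. Treatment lasted 48 hours at 37C with 500 cells per well.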

A short description of assay [9]: Quantitative High-Throughput drug screen in 47 multiple myeloma cell lines against the NCATS MIPE library collection: KMS21BM_JCRB cell viability assay (AID 1918974). Particulars: ATP luminescence, 48 h; viability: at 45.8 µM (top of the series) unless noted. In a few lines:
as §1

Assay [10] in a line: Quantitative High-Throughput drug screen in 47 multiple myeloma cell lines against the NCATS MIPE library collection: Karpas620_DSMZ cell viability assay (AID 1918959). Also: nearly all actives have a fitted effect of over 30% in size. The gist of the method: as §1
The nature of assay [11]: Quantitative High-Throughput drug screen in 47 multiple myeloma cell lines against the NCATS MIPE library collection: JIM1_ECACC cell viability assay (AID 1918964). The gist of the method:
as §1

A short description of assay [12]: Quantitative High-Throughput drug screen in 47 multiple myeloma cell lines against the NCATS MIPE library collection: INA6_PLB cell viability assay (AID 1918965; also: nearly all actives have a fitted effect of over 55% in size). In a few lines: (§3)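 Myeloma cells (500 per well) were exposed to MIPE 4.0 compounds by pin transfer and incubated 48 hours at 37C, 5% CO2. Viability was read as ATP by CellTiter-Glo luminescence, normalised to DMSO (100%) and media-only (0%) wells.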

A short description of assay [13]: Quantitative High-Throughput drug screen in 47 multiple myeloma cell lines against the NCATS MIPE library collection: H1112_PLB cell viability assay (AID 1918967; also: nearly all actives have a fitted effect of over 30% in size). The gist of the method:
as §1

A short description of assay [14]: Quantitative High-Throughput drug screen in 47 multiple myeloma cell lines against the NCATS MIPE library collection: KMS27_JCRB cell viability assay (AID 1918970). Also: nearly all actives have a fitted effect of over 30% in size. In a few lines: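 Each line is seeded at 500 cells per well and treated with library compounds for 48 hours under 37 °C, 5% CO2. CellTiter-Glo is then added for 5 min at room temperature before median relative luminescence is recorded.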

Assay [15] in a line: Quantitative High-Throughput drug screen in 47 multiple myeloma cell lines against the NCATS MIPE library collection: KMS20_JCRB cell viability assay (AID 1918973). Also: nearly all actives have a fitted effect of over 45% in size. In a few lines: as §1
The nature of assay [16]: Quantitative High-Throughput drug screen in 47 multiple myeloma cell lines against the NCATS MIPE library collection: Karpas25_ECACC cell viability assay (AID 1918968; also: nearly all actives have a fitted effect of over 35% in size). In a few lines: as §1
Assay [17] is described as follows: Quantitative High-Throughput drug screen in 47 multiple myeloma cell lines against the NCATS MIPE library collection: KMS12PE_JCRB cell viability assay (AID 1918972). Also: nearly all actives have a fitted effect of over 30% in size. In a few lines:
as §3

Assay [18] is described as follows: Quantitative High-Throughput drug screen in 47 multiple myeloma cell lines against the NCATS MIPE library collection: KMM1_JCRB cell viability assay (AID 1918960). Also: nearly all actives have a fitted effect of over 30% in size. The gist of the method: as §2
The nature of assay [19]: Quantitative High-Throughput drug screen in 47 multiple myeloma cell lines against the NCATS MIPE library collection: Karpas417_ECACC cell viability assay (AID 1918961). Particulars: Karpas417 myeloma viability, CellTiter-Glo ATP luminescence, 48 h; viability (% of DMSO): at 45.8 µM (top of the series). The gist of the method:
as §3
Background: ATP-based viability assays read luminescence as a measure of living cells.

Inconclusive results are not listed. Calls of active or inactive are those of the source. Calls follow the shape of the dose curve; as a rule, active = well fitted curve in the direction sought with a large enough effect; inconclusive = small, poorly fitted or top-dose-only effect, or another doubt; inactive = no such curve, though single readings can be large; an effect the other way counts as inactive or inconclusive.
Potency is read from the fitted curve at half-maximal effect.

With `COC(=O)Nc1nc2ccc(C(=O)c3ccc(F)cc3)cc2[nH]1`, the Potency is 0.418 µM (active) in [1]; 0.296 µM (active) in [2]; 0.418 µM (active) in assay [3]; 0.332 µM (active) in [4]; 0.264 µM (active) in assay [5]; 0.59 µM (active) in [6]. Further, the Potency is 2.35 µM (active) in assay [7], 0.833 µM (active) in assay [8] and 0.296 µM (active) in assay [9].

Regarding `Cc1coc2c1C(=O)C(=O)c1c-2ccc2c1CCCC2(C)C`, the Potency in assay [1] is 8.33 µM (active); in [2], 0.0209 µM (active); in assay [3], 16.6 µM (active); in assay [6], 6.62 µM (active); in assay [12] it was 16.6 µM (active); in [7], 11.8 µM (active). The Potency in [13] is 8.33 µM (active); in assay [14] it was 0.166 µM (active); in assay [8], 5.26 µM (active); in assay [15] it was 9.35 µM (active). In addition, the Potency result in [10] and in assay [11] was “inactive” each time.

Turning to `COc1cc(OC2CCN(C)CC2)ccc1Nc1ncc2c(n1)n(C1CCCC1)c(=O)n2C`, the Potency is 5.9 µM (active) in assay [1]; 11.8 µM (active) in assay [2]; 16.6 µM (active) in assay [3]; 23.5 µM (active) in assay [10]; 6.62 µM (active) in assay [5]; 11.8 µM (active) in assay [6]. Also, the Potency is 11.8 µM (active) in assay [11]; 3.72 µM (active) in assay [12]; 14.8 µM (active) in assay [13]; 6.62 µM (active) in assay [16]; 20.9 µM (active) in assay [14]; 9.35 µM (active) in assay [8]. Further, the Potency in assay [17] and in assay [15] was 7.43 µM (active) each time.

In the case of `O=c1[nH]c(=O)n(C2CCCO2)cc1F` (centres undefined), the Potency result in assay [1], in [2], in assay [3], in assay [4], in [10] and in assay [18] was “inactive” each time. Besides, the Potency entry in [5], in assay [6], in [11], in assay [7], in [13] and in assay [16] was “inactive” throughout. The Potency result in assay [14] and in [9] was “inactive” in each case. Also, the Potency in assay [8] was 19.1 µM (active).

For `CCC(=C(c1ccccc1)c1ccc(OCCN(C)C)cc1)c1ccccc1`, the Potency in [1] was 23.5 µM (active); in assay [4] it was 20.9 µM (active); in assay [10] it was 23.5 µM (active); in assay [18] it was 18.7 µM (active); in [19], 14.8 µM (active); in assay [6], 23.5 µM (active). Also, the Potency in [16] is 18.7 µM (active); in [8], 26.4 µM (active); in assay [9], 18.7 µM (active).

Turning to `CN[C@H]1CCc2cc(OC)c(OC)c(OC)c2-c2ccc(OC)c(=O)cc21`, the Potency was 0.001 µM (active) in assay [1]; 0.0015 µM (active) in assay [3]; 0.059 µM (active) in assay [19]; 0.001 µM (active) in assay [12]; 0.0187 µM (active) in assay [7]; 0.0017 µM (active) in [8]. Also, the Potency result in assay [10] and in assay [11] was “inactive” each time.

Turning to `C[C@@H]1CN(CC(=O)Nc2ccc3c(c2)Cc2cccc(-c4cc(=O)cc(N5CCOCC5)o4)c2S3)C[C@H](C)O1`, the Potency was 2.64 µM (active) in assay [1]; 5.26 µM (active) in assay [2]; 9.35 µM (active) in assay [3]; 18.7 µM (active) in [4]; 10.5 µM (active) in assay [18]; 13.2 µM (active) in assay [6]. For the same compound, the Potency in assay [12] was 11.8 µM (active); in assay [7], 13.2 µM (active); in [14], 18.7 µM (active); in assay [8], 20.9 µM (active); in assay [17], 13.2 µM (active).

On to `N#Cc1c(O)c2c(-c3ccc(-c4ccccc4O)cc3)csc2[nH]c1=O`, for which the Potency entry in assay [1], in [3], in assay [4], in assay [10], in assay [18] and in assay [6] was “inactive” throughout. In addition, the Potency result in assay [12], in [13], in assay [16] and in assay [14] was “inactive” throughout. In assay [8], the Potency was 5.26 µM (active).

`Cc1cccc(C=NNc2cc(N3CCOCC3)nc(OCCc3ccccn3)n2)c1`: the Potency in [1] is 1.32 µM (active); in [4], 1.05 µM (active); in assay [10] it was 0.469 µM (active); in [6], 2.35 µM (active); in [11], 0.935 µM (active); in assay [12], 14.8 µM (active). For the same compound, the Potency is 14.8 µM (active) in [8], 0.332 µM (active) in assay [17] and 6.62 µM (active) in assay [15].

For the compound `Cc1c(Cn2c(C)nc3c(C(=O)O)cc(N4CCOCC4)cc32)cccc1C(F)(F)F`, the Potency in assay [1] is 5.9 µM (active); in assay [2], 14.8 µM (active); in assay [18], 20.9 µM (active); in assay [6] it was 9.35 µM (active); in assay [15], 0.0935 µM (active). Also, the Potency result in [4], in assay [10] and in assay [17] was “inactive” throughout.

Turning to `COc1cc2c(Nc3ccc(NC(=O)c4ccccc4)cc3)ncnc2cc1OCCCN1CCOCC1`, the Potency is 8.33 µM (active) in assay [1]; 20.9 µM (active) in assay [3]; 6.62 µM (active) in [18]; 11.8 µM (active) in assay [12]; 23.5 µM (active) in assay [7]; 10.5 µM (active) in assay [15]. Further, the Potency entry in assay [10] and in [11] was “inactive” throughout. Moreover, the viability (% of DMSO) in assay [19] was 112% (active).

As for `NC1(Cc2ccc(Cl)cc2)CCN(c2ncnc3[nH]ccc23)CC1`, the Potency was 0.935 µM (active) in assay [1]; 2.09 µM (active) in [2]; 2.96 µM (active) in assay [3]; 0.935 µM (active) in [4]; 3.72 µM (active) in [18]; 2.96 µM (active) in assay [5]. For the same compound, the Potency was 2.96 µM (active) in assay [6]; 2.96 µM (active) in assay [11]; 13.2 µM (active) in [7]; 1.87 µM (active) in [16]; 4.69 µM (active) in [14]; 18.7 µM (active) in [8]. Moreover, the results for the Potency in [17] and in assay [15] were 3.72 µM (active) and 3.32 µM (active), respectively.

As to `CCNC(=O)Nc1ccc2ncc(Nc3ccc(C)cc3)nc2n1`, the Potency is 3.32 µM (active) in [1]; 3.72 µM (active) in [4]; 1.87 µM (active) in assay [10]; 2.64 µM (active) in assay [18]; 0.059 µM (active) in assay [19]; 3.72 µM (active) in assay [5]. In addition, the Potency in [6] was 4.69 µM (active); in assay [11] it was 0.935 µM (active); in [13], 5.9 µM (active); in assay [16] it was 5.9 µM (active); in assay [14], 0.526 µM (active).

`COc1ccc2c(OCc3nnc4ccc(-c5ccccc5)nn34)ccnc2c1`: the Potency result in assay [1], in assay [2], in assay [3], in [10], in [18] and in [6] was “inactive” throughout. The Potency entry in assay [13], in assay [16] and in assay [8] was “inactive” each time.
